This excerpt belongs to a sample that is enriched for hits.
Glioma ERSR ind – inducers of ER stress response in human glioma cells; U87-MG GRP78 promoter luciferase reporter, 16 h; Potency, µM, most hits filed as activators; actives 0.02% (n = 420,000); AID 602332; further: series mostly up to about 76 µM; nearly all actives have a fitted effect of over 35% in size
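Stably transfected U87-MG glioma cells carrying a GRP78-based luciferase sensor; 16 h compound incubation. Luminescence end-point read 10 min after Bright-Glo addition at room temperature.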
VDR inh – vitamin D3 receptor (human) inhibition | VDR-SRC2-3 peptide fluorescence polarization, 2 h | Potency, µM, actives largely listed as inhibitors | actives 0.93% (n = 400,000)
Target sequence (P11473 whole entry, looked up): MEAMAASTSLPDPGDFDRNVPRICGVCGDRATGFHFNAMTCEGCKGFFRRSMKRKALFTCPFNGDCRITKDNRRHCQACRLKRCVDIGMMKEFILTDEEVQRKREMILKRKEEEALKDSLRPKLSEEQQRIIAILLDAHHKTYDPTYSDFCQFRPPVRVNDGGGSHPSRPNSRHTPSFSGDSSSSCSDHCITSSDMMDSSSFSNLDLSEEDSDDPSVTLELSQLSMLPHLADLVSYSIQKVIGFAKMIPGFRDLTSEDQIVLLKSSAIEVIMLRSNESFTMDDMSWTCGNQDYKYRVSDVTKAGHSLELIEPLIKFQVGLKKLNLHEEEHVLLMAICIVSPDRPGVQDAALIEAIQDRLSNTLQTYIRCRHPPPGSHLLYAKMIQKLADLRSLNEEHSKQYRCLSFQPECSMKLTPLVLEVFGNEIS
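Reagent solutions, kept cold and dark, are dispensed first; compounds are then pinned in at 23 nl, plates briefly spun, and incubated 2 h at ambient temperature. Inhibition of VDR–SRC2-3 peptide binding is read by fluorescence polarization.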
ALOX12 inh – inhibitors of human 12S-lipoxygenase ALOX12. AID 1671190. Potency, µM (series often up to 108 µM), hits mostly inhibitors. purified 12hLO, xylenol orange hydroperoxide absorbance. actives 1.1% (n = 580,000)
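Purified human 12hLO (150 nM final) in 25 mM Hepes, 0.01% Triton X-100, pH 7.0 was preincubated 15 min at room temperature with compound. Then 40 uM arachidonic acid was added, 30 min. Hydroperoxide was read by Fe-XO absorbance ratio 573/405 nm.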
G9a inh – blocks human histone lysine methyltransferase G9a; Q96KQ7; G9a H3K9 monomethylation, AlphaScreen, 2 h; Potency, µM (highest dose often 102 µM), usual class: inhibitors; actives 8.8% (n = 350,000); further: nearly all actives have a fitted effect of over 75% in size
Target sequence (Q96KQ7 913-1193 limits assumed): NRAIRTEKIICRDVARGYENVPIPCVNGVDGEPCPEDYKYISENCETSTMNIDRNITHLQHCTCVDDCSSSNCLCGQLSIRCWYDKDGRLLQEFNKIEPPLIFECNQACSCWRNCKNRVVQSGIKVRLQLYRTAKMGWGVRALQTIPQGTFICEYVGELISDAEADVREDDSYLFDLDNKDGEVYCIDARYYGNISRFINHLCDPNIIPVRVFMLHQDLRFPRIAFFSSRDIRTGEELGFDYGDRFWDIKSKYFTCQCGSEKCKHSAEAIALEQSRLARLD
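Step 1: enzyme (final 20 nM) with compound, 15 min RT. Step 2: substrate peptide 500 nM and SAM 20 uM, 2 h RT. Step 3: anti-H3K9me1 antibody and AlphaScreen beads, 10 min, then plate read.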
Sfp PPTase inh – inhibitors of Bacillus subtilis Sfp phosphopantetheinyl transferase. Q9F4F7. Biochemical Sfp PPTase activity, qHTS. Potency, µM, most hits filed as inhibitors. actives 3.5% (n = 310,000);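 further: the enzyme is Sfp with the accession as filed and its product quenches rhodamine fluorescence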
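Compounds were incubated with enzyme (final 15 nM) for 15 min at room temperature before substrate addition started the reaction. Fluorescence at 525 nm excitation, 598 nm emission was recorded immediately and after 30 minutes.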
A number is an active result; 0 = inactive; ? = inconclusive; - = no result given; ! = not active in a repeat; [ ] = remark or other dose. The call rests on the fitted dose curve; in most records, active means well fitted curve in the direction sought with a large enough effect; inconclusive means small, poorly fitted or top-dose-only effect, or another doubt; inactive means no such curve, though single readings can be large; an effect the other way counts as inactive or inconclusive.

SMILES | Glioma ERSR ind | VDR inh | ALOX12 inh | G9a inh | Sfp PPTase inh
CN(C)c1ncccc1CNC(=O)c1nccnc1N | - | - | 0 | - | -
CC(C)NCC1(COc2ccccc2)C[C@@H](O)[C@@H](O)C1 (some centres not stated) | - | - | 0 | - | -
CCc1n[nH]c(=S)n1/N=C/c1ccccc1OCc1ccc(Cl)cc1 | 0 | 0 | 0 | - | ?
O=C(CSc1ccc2c(c1)OCCO2)Nc1ccc(Cl)cn1 | 0 | 0 | 0 | 0 | 0
CNC(=O)CSc1nc2c(c(C(F)(F)F)c1C#N)CCCC2 | - | - | 0 | - | -
COc1ccc(Nc2nc(C)c(C(C)=O)s2)cc1 | 0 | - | 45µM | - | -
CCOc1ccccc1C(=O)Oc1ccc(OC)cc1 | - | - | 0 | - | -
COc1ccc2c(C)c(CCC(=O)NCc3ccc4c(c3)OCO4)c(=O)oc2c1C | - | - | 0 | - | -
Cc1ccc(-c2csc(=Nc3ccccc3)n2Cc2ccc3c(c2)OCO3)cc1 | 0 | 0 | ? | 11µM | -
Cc1cc2c(cc1C)CSC(c1c(O)ccc3cc(Br)ccc13)SC2 | - | - | 0.794µM | - | -
CC(=O)NC(=O)COC(=O)c1ccc2ncsc2c1 | 0 | 0 | 0 | 56µM | 0
C=C1CCC[C@]2(C)C[C@H]3OC(=O)C(CNCC(OC)OC)[C@H]3CC12 (some centres not stated) | 0 | 0 | 0 | 79µM | 0
O=C(O)c1ccccc1SCc1ccc(Br)cc1 | - | - | 0 | - | -
CCOC(=O)C(C)Sc1nc(-c2ccccc2Cl)cc(-c2ccccc2)c1C#N (configuration not stated) | 0 | 0 | 0 | 0 | -
CCOC(=O)c1cnc2c(C)cc(C)cc2c1Nc1ccc(O)cc1 | - | - | 0 | - | -
COc1cc2c(cc1NC(=O)CSc1ccccn1)oc1ccccc12 | 0 | 0 | 0 | 0 | 44.7µM
CCSc1ccccc1C(=O)NCc1cccnc1 | 0 | 0 | ? | 8.9µM | 0
O=C(OC(c1ccccc1)c1nccc2ccccc12)c1cc([N+](=O)[O-])cc([N+](=O)[O-])c1 (configuration not stated) | 0 | 0 | 0 | 10µM | 0
Cn1nnnc1SCC1=C(C(=O)O)N2C(=O)[C@@H](NC(=O)[C@H](OC=O)c3ccccc3)[C@H]2SC1 | 0 | - | - | - | -
CCS(=O)(=O)NCC1(COc2ccccc2)C[C@@H](O)[C@@H](O)C1 (some centres not stated) | - | - | 56µM | - | -
CN(C)C(=O)c1ccc(N=Nc2c(O)c3ccccc3[nH]c2=O)cc1 | 0 | 0 | ? | - | -
CCOC(=O)C1=C(C)O[C@]23OC(N)=C(C#N)[C@]12C(=O)c1ccccc13 | - | - | 0 | - | -
CC(CNC(=O)NCc1cccs1)N1CCOCC1 (configuration not stated) | - | - | 0 | - | -
Cc1ccc(S(=O)(=O)N(CC(=O)NC(C(C)C)C(C)C)c2ccccc2C)cc1 | - | - | 0 | - | -
Cc1ccc(CCc2nnc(SCC(=O)Nc3ccccc3Cl)n2-c2ccccc2)o1 | 0 | 0 | 0 | 28.2µM | 0
SMILES | Glioma ERSR ind | VDR inh | ALOX12 inh | G9a inh | Sfp PPTase inh
Cc1ccc(N2Cc3c(NCCc4ccc(F)cc4)ncnc3N(C)CC2=O)cc1 | - | - | 0 | - | -
COc1cc(/C=C2\C(=N)N3N=C(S(C)(=O)=O)SC3=NC2=O)ccc1OS(=O)(=O)c1ccc(C)cc1 | 0 | ? | 44.7µM | 0 | 0
CCCCCCCOC(C)=O | - | - | 0 | - | -
Cn1c(C(O)c2ccc3c(c2)OCO3)nc2ccccc21 (configuration not stated) | 0 | 0 | 0 | 0[12.7 µM] | 0
Cn1cc(-c2cc(=O)c3ccnc(NCc4ccc5c(c4)OCO5)c3o2)cn1 | - | - | 0 | - | -
CCOc1ccc(OCCC(=O)OCC(=O)N2CCN(S(=O)(=O)c3ccc(C)cc3)CC2)cc1 | 0 | 0 | ? | 56µM | -
COc1cc(NC(=S)Nc2cccc(C)n2)cc(OC)c1OC | 0 | ? | 0 | 0 | 0
CC(=C/C(=O)O)/C=C/c1ccc([N+](=O)[O-])cc1 | 0 | 0 | 0 | 56.2µM | 0
Cc1ccc(OCCOCCN(C)C)c(Cl)c1 | 0 | 0 | 0 | 8.9µM | 0
S=c1[nH]nc(C2CCCCC2)n1/N=C/c1cccs1 | 0 | 0 | 0 | ? | 0
CCOC(=O)Cn1c(S(=O)(=O)Cc2ccccc2)nc2ccccc21 | 0 | 0 | ? | 39.8µM | 0
O=C(Nc1ccc(CC(=O)N2CCOCC2)cc1)c1cc(Cl)ccc1Cl | - | - | 0 | - | -
COc1cc(CNc2ccc(N3CCOCC3)cc2)cc(Br)c1OC | 0 | 0 | ? | 18µM | ?
O=c1cc(-c2ccccc2)oc2c1ccc1ccccc12 | 0 | - | 0 | - | 44.7µM
C/C(=N\Nc1nc(N)cc(Cl)n1)c1cccc([N+](=O)[O-])c1 | 0 | 0 | 0 | - | 0
O=C(NCc1n[nH]c(=S)n1-c1cccc(C(F)(F)F)c1)c1ccc(S(=O)(=O)N2CCCCC2)cc1 | 0 | 0 | ? | 8.9µM | ?
CCOc1ccc(CN(C)S(=O)(=O)c2cnn(C)c2)cc1OC | - | - | 0 | - | -
O=C(CN1C(=O)/C(=C/c2c(F)cccc2Cl)Oc2ccccc21)NCc1ccco1 | - | - | - | 0 | 40µM
COc1ccccc1CN1CCSCC1 | 0 | 0 | ? | ? | 0
S=c1[nH]nc(-c2ccco2)n1/N=C/C=C/c1ccccc1 | 0 | 0 | ? | 0.71µM | 0
C=CCN1C(=O)S/C(=C/c2cn(CC(=O)O)c3ccccc23)C1=O | - | - | 32µM | - | -
O=C(O)c1cc([N+](=O)[O-])ccc1Nc1ccccc1 | 0 | 0 | 0 | 0 | 0
CC(C)CNC(=O)c1cc2cn(C3CC3)cc2s1 | - | - | 0 | - | -
COCCCNC(=O)C1CCCN(S(C)(=O)=O)C1 (configuration not stated) | 0 | 0 | 0 | 71µM | 0
Cc1cc(C)n(-c2ccc(NC(=O)C3CCN(Cc4nnc(C)o4)CC3)cc2)n1 | - | - | 0 | - | -
SMILES | Glioma ERSR ind | VDR inh | ALOX12 inh | G9a inh | Sfp PPTase inh
N[C@H](Cc1ccc(O)c(O)c1)C(=O)O | - | - | - | 17.8µM | ?
O=C(Nc1nc(-c2ccccn2)cs1)c1ccc2c(c1)OCCO2 | 0 | 0 | 0 | 0 | 0
CC1(C)C2([N+](=O)[O-])CN3CC1([N+](=O)[O-])CN(C2)C3c1ccc(O)c(O)c1 (configuration not stated) | 0 | 0 | ? | 22µM | 0
CCN(CC)Cc1cnc2c(C(=O)Nc3cccc(OC)c3)cnn2c1 | - | - | 0 | - | -
Cc1cccc(-c2noc([C@@H]3Cc4nc[nH]c4CN3C(=O)NC3CCCCC3)n2)c1 | - | - | 13µM | - | -
O=C(O)COc1ccc(Nc2ccccc2)cc1 | 0 | 0 | 0 | 45µM | 0
Cc1ccc2c(c1)c1c3n2CCN(C(=O)c2ccc(C(F)(F)F)cc2)C3CCC1 (configuration not stated) | 0 | 0 | 0 | ? | -
O=C(CN1CCN(c2nc(-c3ccc(F)cc3)cs2)CC1)NCc1ccc2c(c1)OCO2 | 0 | 0 | 0 | 40µM | 0

Compound activity from PubChem.
